Each structure is given as a SMILES string. Hit rate of the full screen: of about 1,300 compounds, about 980 (75%) were called active. Another 4% or so got no clear call; they are omitted. Some of the results follow.

Sequence of Sulfhydryl oxidase 1 (Homo sapiens) (O00391 whole entry, looked up): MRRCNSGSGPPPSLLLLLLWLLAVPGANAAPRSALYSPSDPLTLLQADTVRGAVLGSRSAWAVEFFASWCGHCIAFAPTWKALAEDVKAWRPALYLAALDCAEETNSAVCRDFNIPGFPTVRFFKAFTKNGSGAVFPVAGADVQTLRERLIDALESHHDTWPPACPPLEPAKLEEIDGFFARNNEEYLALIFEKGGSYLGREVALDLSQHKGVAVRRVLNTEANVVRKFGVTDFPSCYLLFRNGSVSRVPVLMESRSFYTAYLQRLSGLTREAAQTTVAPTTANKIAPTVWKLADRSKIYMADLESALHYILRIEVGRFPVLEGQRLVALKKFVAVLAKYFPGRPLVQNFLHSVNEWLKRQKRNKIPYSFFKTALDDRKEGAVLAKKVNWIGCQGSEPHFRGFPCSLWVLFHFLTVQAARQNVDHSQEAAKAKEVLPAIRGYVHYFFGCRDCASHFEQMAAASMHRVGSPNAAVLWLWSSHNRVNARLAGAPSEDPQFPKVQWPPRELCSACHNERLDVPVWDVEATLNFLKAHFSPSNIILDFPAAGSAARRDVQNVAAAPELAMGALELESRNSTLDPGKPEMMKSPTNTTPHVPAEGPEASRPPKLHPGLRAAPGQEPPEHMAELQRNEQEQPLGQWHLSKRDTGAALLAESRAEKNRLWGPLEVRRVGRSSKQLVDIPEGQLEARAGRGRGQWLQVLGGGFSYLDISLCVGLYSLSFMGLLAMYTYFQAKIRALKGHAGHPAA

This assay addresses Sulfhydryl oxidase 1 (Homo sapiens) (UniProt O00391). Description: inhibition of human sulfhydryl oxidase QSOX1 – biochemical, HyperBlu H2O2 luminescence, HTS, primary screen (AID 1347420). Further: values above 100% were filed as inconclusive. The settings on record: recombinant QSOX1, HyperBlu H2O2 luminescence; at 12.5 µM; active compounds read high; active = any value above zero.
Consider `COc1ccc2c(c1)c(CC(=O)O)c(C)n2C(=O)c1ccccc1`, for which the inhibition (as a rule, the drop in the measured response relative to a control, in per cent) is 9% (active).
Next, `Nc1ncnc2c1c(-c1ccc(Oc3ccccc3)cc1)cn2C1CCCC1`: 7.6% (active).
The value for `CNCCC(Oc1ccccc1OC)c1ccccc1` (stereo not given) was 2.8% (active); that for `NC(=O)C1=C[N+](=C2OC(COP(=O)(O)OP(=O)([O-])OC[C@H]3O[C@@H](n4cnc5c(N)ncnc54)C(OP(=O)(O)O)[C@H]3O)C(O)C2O)C=CC1` (stereo not given in full) was -12.9% (inactive); that for `S=C([S-])OC1CC2C[C+]1C1CCCC21` (stereo not given) was 1.4% (active).
Next, `O=c1cc(-c2ccccc2F)[nH]c2cc3c(cc12)OCO3`: 6.4% (active); `CCNC(=O)N1CCN(CCCC(c2ccc(F)cc2)c2ccc(F)cc2)CC1`: 8.8% (active); `Clc1ccc(N2CCN(Cc3cc4ccccn4n3)CC2)cc1`: 63.8% (active).
`Oc1ccc(-c2nc(-c3ccc(F)cc3)c(-c3ccncc3)[nH]2)cc1`: the inhibition was 97% (active).
The value for `O=C1Cc2cc(CCN3CCN(c4nsc5ccccc45)CC3)c(Cl)cc2N1` was -10.1% (inactive).
The value for `Nc1ccc(-c2ccc3ccccc3n2)cc1` was 54.7% (active); that for `CCCCCCC/C=C\CCCCCCCCC(=O)O` was 11% (active); that for `CCO/C([O-])=N/c1c[n+](N2CCOCC2)no1` was -0.8% (inactive).
The value for `CCCCCCCCCCC/C=C\C(C)(C)/C=C\CCCC(=O)O` was 25.2% (active).
For the compound `CN1C[C@H](C(=O)N[C@]2(C)O[C@@]3(O)[C@@H]4CCCN4C(=O)[C@H](Cc4ccccc4)N3C2=O)C[C@@H]2c3cccc4[nH]cc(c34)C[C@H]21`, the inhibition is 50.6% (active).
Next, `Nc1ccc(CCNc2ncnc3c2ncn3C2OC(CO)C(O)C2O)cc1` (stereo not given): 36.3% (active); `CC(N)=O`: 37.1% (active).
The value for `CC1=C(/C=C/C(C)=C/C=C/C(C)=C/C(=O)Nc2ccc(O)cc2)C(C)(C)CCC1` was 29.7% (active); that for `COc1ccc2c(c1)c(CC(=O)O)c(C)n2C(=O)c1ccc(Cl)cc1` was 15.5% (active).
Next, `Cc1nc2c([nH]1)c(=O)n(C)c(=O)n2Cc1ccco1`: 10.1% (active); `CCC1(O)CC2CN(CCc3c([nH]c4ccccc34)[C@@](C(=O)OC)(c3cc4c(cc3OC)N(C)C3[C@]45CCN4CC=C[C@@](CC)([C@@H](OC(C)=O)[C@]3(O)C(=O)OC)[C@H]45)C2)C1` (stereo not given in full): 18.8% (active); `O=C1NC(=O)/C(=C/c2ccc3nccnc3c2)S1`: 5.7% (active).
For `CSc1nc(N)c2ncn([C@@H]3O[C+](COP(=O)([O-])OP(=O)(O)O)[C@H](O)C3O)c2n1` (stereo not given in full), the inhibition is 26.4% (active).
On to `CNC[C@H](O)c1ccc(O)c(O)c1`, for which the inhibition was 53.5% (active).
As for `Cn1ccc2cc3c(cc21)CCN3C(=O)Nc1cccnc1`, the inhibition is -4.6% (inactive).
Next, `CN(C)c1cc2c(Nc3ccc4c(cnn4Cc4ccccc4)c3)ncnc2cn1`: 15.4% (active); `COC(=O)Nc1nc2ccc(C(=O)c3cccs3)cc2[nH]1`: 12.3% (active); `O=c1cc(-c2ccccc2)[nH]c2nc(Cl)ccc12`: 2.9% (active).
Next, `O=C1c2ccccc2C(=O)c2c(NCCc3ccc(O)cc3)ccc(NCCc3ccc(O)cc3)c21`: 60.9% (active); `CCCC1O[C@@H]2C[C@H]3[C@@H]4CCC5=CC(=O)C=C[C@]5(C)[C@H]4[C@@H](O)C[C@]3(C)[C@]2(C(=O)CO)O1` (stereo not given in full): 4.1% (active).

For the origin of these results see PubChem BioAssay AID1347420 (Sanford-Burnham Center for Chemical Genomics, 2020).
